HIV RNase H inh – HIV-1 RT RNase H inhibitors, primary screen, biochemical, fluorescence | RT-RNase H RNA/DNA duplex cleavage | inhibition, % at 10 µM | 1.9% of 65,000 active; in the data active means inhibition above about 50%
Large screens that a line does not name were inactive. The sample as a whole holds a higher share of hits than the screen did.

CCn1cc(C(=O)Nc2ccc(-n3cnnn3)c(OC)c2)c(=O)c2ccc(C)nc21	none
CCOC(=O)c1ccc(NC(=O)CC2Sc3ncnn3C2=O)cc1 (stereo not drawn)	HIV RNase H inh 59.9
COC(=O)C1=C(C)NC2=C(C(=O)CCC2)C1c1ccccn1 (stereo not drawn)	none
COc1ccc(NC(=O)Cn2c(=O)sc3ccccc32)c(OC)c1	none
CCN1CCc2c(sc(N)c2C#N)C1	none
Cc1c(C(=O)c2no[n+]([O-])c2C(=O)c2cnn(C)c2C)cnn1C	none
N#Cc1c(N2CCN(C(=O)c3ccco3)CC2)nc(-c2ccccc2)c2c1CCCC2	none
Nn1c(-c2ccco2)n[nH]c1=S	none
CC(=O)Nc1c(C(=O)O)oc2ccc(Cl)cc12	none
CCOc1ccc(C2c3c(oc4ccccc4c3=O)C(=O)N2c2ccc(C)cn2)cc1OC (stereo not drawn)	none
COc1ccc(-n2c(-c3ccco3)n[nH]c2=S)cc1	HIV RNase H inh 57
Cc1oc(-c2ccc(F)cc2)cc1-c1nn2c(-c3ccco3)nnc2s1	none
C/C(Sc1nnc(Cc2ccccc2)o1)=C(/O)c1ccccc1	none
Cn1nnc2cc(C(=O)N3CCN(c4ccccc4)CC3)ccc21	none
Cc1[nH]c2ccc(CNS(=O)(=O)c3ccc(S(=O)(=O)N4CCOCC4)cc3)cc2c1C	none
O=C(NC1CCCCC1)C(c1ccco1)N(Cc1cccnc1)C(=O)C1COc2ccccc2O1 (stereo not drawn)	none
COc1ccc(-c2nc(CN3CCC(C(=O)NC(C)C)CC3)c(C)o2)cc1OC	none
Cc1oc(/N=C/c2c(O)ccc3ccccc23)c(C#N)c1C	HIV RNase H inh 73
Cn1c(=O)c(=O)n(C)c2cc(S(=O)(=O)N3CCOCC3)ccc21	none
Cn1c(CNC(=O)Nc2ccccc2)nnc1SCc1ccccc1	none
COc1ccc(CC[n+]2cc(/N=C(\C)[O-])on2)cc1OC	none
C=CCNC(=O)c1sc(=S)n(-c2ccc(C(=O)OCC)cc2)c1N	HIV RNase H inh 75.8
Cc1cccc(Nc2ncc3c(n2)CC(C)CC3=O)c1 (stereo not drawn)	none
Cc1ccc(CCN2CC(C(=O)NCCCN3CCCCCC3)CC2=O)cc1 (stereo not drawn)	none
Cc1cc(NC(=O)c2cc(-c3ccc4c(c3)OCO4)on2)n(-c2ccccc2)n1	HIV RNase H inh 55
COc1ccccc1NC(=O)CCc1nc(-c2cccs2)no1	none
CCn1c(N)c(C(=O)NCc2cccnc2)sc1=S	none
CC(C)(C)OC(=O)N1CCOCCOCCN(C(=O)OC(C)(C)C)CCOCC1	none
O=C(NCc1ccco1)c1ccc2c(=O)n(CCC3=CCCCC3)c(=O)[nH]c2c1	HIV RNase H inh 51.8
CC(C)Cn1c(N)c(C(=O)CSc2ccc3c(c2)OCCO3)c(=O)n(C)c1=O	none
CC1(C)Cc2c(C#N)c(N3CCN(C(=O)c4ccco4)CC3)nc(-c3ccco3)c2CS1	HIV RNase H inh 55.4
CCOC(=O)c1ccccc1NS(=O)(=O)c1ccccc1F	none
COc1ccc(C(=O)COC(=O)CCN=C2NS(=O)(=O)c3ccccc32)cc1OC	none
C#CCSC1=C(C#N)C(c2cccs2)C(C(=O)OCC)=C(C)N1 (stereo not drawn)	none
O=C(NC1=NC2CCCCC2N1)c1ccccc1 (stereo not drawn)	none
CCN(CC)c1cccc(OC2=NS(=O)(=O)c3ccccc32)c1	HIV RNase H inh 55
CCCC(c1nnnn1Cc1ccco1)N1CCC(C(N)=O)CC1 (stereo not drawn)	none
Cc1oc(-c2ccc(F)cc2)cc1-c1nn2c(-c3ccoc3C)nnc2s1	HIV RNase H inh 63
CCOC(=O)CCc1c(C)c(C#N)c2nc3ccccc3n2c1-n1ccnc1	none
O=C(CN1C(=O)COc2ccc(Cl)cc21)N1CCc2ccccc21	none
Clc1ccc(CSc2nnc(-c3cccnc3)n2Cc2ccco2)c(Cl)c1	none
O=C(CCS(=O)(=O)c1ccc(Br)s1)N1CCc2ccccc21	none
CC(C)CC(C(=O)Nc1oc(-c2ccco2)c(-c2ccco2)c1C#N)N1C(=O)c2ccccc2C1=O (stereo not drawn)	HIV RNase H inh 62
CCS(=O)(=O)N1CCN(S(=O)(=O)c2ccc(F)cc2)CC1	none
CCn1c(N)c(C(=O)NC)sc1=S	none
COc1ccc(NC(=O)CSc2nc3c(c(=O)n2-c2ccc(C)cc2)SCC3)c(OC)c1	none
Cc1cc(NC(=O)CSc2nc3ccccc3[nH]2)no1	none
COCc1n[nH]c(=S)n1-c1cccc2ccccc12	none
COc1ccc(CNC(=O)c2ccc(NS(=O)(=O)c3c(C)noc3C)cc2)cc1	none
COc1ccc(N2C(=O)CCC2=O)cc1	none
O=C1c2ccccc2C(=O)N1Cc1nc2ccccc2c(=O)n1CCCN1CCOCC1	none
COc1ccc(N2CCn3c2nc2c3c(=O)n(CCCc3ccccc3)c(=O)n2C)cc1	HIV RNase H inh 60.0
CCOC(=O)C1=C(N)c2ccccc2CC1C(C)C (stereo not drawn)	none
CCOC(=O)N1CCN(C(=O)c2cc3cc(Br)ccc3oc2=O)CC1	none
Cc1ccc(N2C(=O)c3oc4ccccc4c(=O)c3C2c2cccc(O)c2)nc1 (stereo not drawn)	none
COC(=O)c1ccc(CSc2nnc(-c3ccncc3)o2)o1	none
O=c1c(-c2ccccc2)[n+]([O-])c2ccccc2n1O	none
Cc1nc(Nc2cccc(C(F)(F)F)c2)nc2c1C(=O)CC(C)C2 (stereo not drawn)	HIV RNase H inh 51.1
